Consider 23 compounds from PubChem BioAssay (EPA / NIEHS).

The source made the active and inactive calls. The calls were made as follows: active = hit-call score of the fitted dose curve at least 0.9, where 1 is the maximum; inactive = score below 0.9.

Read-out in the first assay: ABC Transporter (ABCB1), ABCB1 (gene 5243)
As to the kind of experiment: LTEA_HepaRG_ABCB1: Life Technologies and Expression Analysis (LTEA) Assay for ABC Transporter (ABCB1) using HepaRG (AID 2283460). To be noted: mRNA level, 48 h; actives raise or lower the signal. In outline: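 Differentiated human HepaRG cells, plated 48 h then switched to serum-free induction medium, were exposed in duplicate to eight half-log concentrations up to 100 uM in 0.5% DMSO for 48 h. ABCB1 mRNA was measured by TaqMan qRT-PCR, normalized to ACTB/GAPDH/POLR2A.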
Take `CNC(=O)/C=C(\C)OP(=O)(OC)OC`: the compound was classed as inactive.

For `N#Cc1c(Cl)c(Cl)c(Cl)c(C#N)c1Cl`, the call was inactive.

As to `CC1(C)C(C=C(Cl)Cl)C1C(=O)OC(C#N)c1ccc(F)c(Oc2ccccc2)c1` (centres undefined), the AC50 is 24.5 µM (active).

Regarding `O=C(NC(=O)c1c(F)cccc1F)Nc1ccc(OC(F)(F)C(F)OC(F)(F)F)c(Cl)c1` (centres undefined), the call was inactive.

Regarding `O=C(Nc1ccccc1)Nc1cnns1`, the outcome was inactive.

Regarding `O=S(=O)(O)C(F)(F)C(F)(F)C(F)(F)C(F)(F)C(F)(F)C(F)(F)C(F)(F)C(F)(F)F`, the call was inactive.

`CCc1ccc(C(=O)NN(C(=O)c2cc(C)cc(C)c2)C(C)(C)C)cc1`: the half-maximal activity concentration (AC50) is 13.3 µM (active).

Turning to `COP(=O)(OC)OC=C(Cl)Cl`, the compound was called inactive.

Regarding `CC[C@H](C)[C@H]1O[C@]2(C=C[C@@H]1C)C[C@@H]1C[C@@H](C/C=C(\C)[C@@H](O[C@H]3C[C@H](OC)[C@@H](O[C@H]4C[C@H](OC)[C@@H](O)[C@H](C)O4)[C@H](C)O3)[C@@H](C)/C=C/C=C3\CO[C@@H]4[C@H](O)C(C)=C[C@@H](C(=O)O1)[C@]34O)O2` (tested in a mixture with another compound), the half-maximal activity concentration (AC50) was 55.2 µM (active).

Take `Clc1ccccc1-c1nnc(-c2ccccc2Cl)nn1`: the call was inactive.

For `CNC(=O)Oc1ccccc1OC(C)C`, the result was inactive.

For `O=C1c2ccccc2C(=O)N1SC(Cl)(Cl)Cl`, the compound was classed as inactive.

Take `CCOC1Oc2ccc(OS(C)(=O)=O)cc2C1(C)C` (centres undefined): the concentration at half-maximal activity (AC50) was 35.2 µM (active).

For `O=C(O)CCCOc1ccc(Cl)cc1Cl`, the result was inactive.

Consider `CC(C)(C)C(O)/C(=C\c1ccc(Cl)cc1Cl)n1cncn1` (centres undefined), for which the AC50 is 84.4 µM (active).

In the case of `CCOCN(C(=O)CCl)c1c(C)cccc1CC`, the compound was classed as inactive.

`CCCN(CCOc1c(Cl)cc(Cl)cc1Cl)C(=O)n1ccnc1`: the AC50 was 3.22 µM (active).

For the compound `Cc1[nH]c(=O)n(C(C)(C)C)c(=O)c1Cl`, the call was inactive.

For the compound `CC(C)OC(=O)Nc1cccc(Cl)c1`, the call was inactive.

For `CCC(C)(NC(=O)c1cc(Cl)c(C)c(Cl)c1)C(=O)CCl` (centres undefined), the half-maximal activity concentration (AC50) was 89.8 µM (active).

As for `CNC(=O)CSP(=S)(OC)OC`, the result was inactive.

Turning to `CC1(c2ccc(Oc3ccccc3)cc2)OC(=O)N(Nc2ccccc2)C1=O` (centres undefined), the result was inactive.

As to `CNC(=O)Oc1cccc(N=CN(C)C)c1`, the call was inactive.

Read-out in a further assay: growth arrest and DNA damage 45 (GADD45B), GADD45B (gene 4616)
As to the kind of experiment: LTEA_HepaRG_GADD45B: Life Technologies and Expression Analysis (LTEA) Assay for growth arrest and DNA damage 45 (GADD45B) using HepaRG (AID 2283461). The following applies: mRNA level, 48 h; actives raise or lower the signal. In outline: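 Human HepaRG monolayers receive chemicals for 48 h at eight half-log concentrations, highest 100 uM, in 0.5% DMSO. Expression is measured by TaqMan qRT-PCR and normalized to ACTB, GAPDH and POLR2A.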
As for `CNC(=O)/C=C(\C)OP(=O)(OC)OC`, the result was inactive.

On to `N#Cc1c(Cl)c(Cl)c(Cl)c(C#N)c1Cl`, for which the compound was classed as inactive.

`CC1(C)C(C=C(Cl)Cl)C1C(=O)OC(C#N)c1ccc(F)c(Oc2ccccc2)c1` (centres undefined): the call was inactive.

In the case of `O=C(NC(=O)c1c(F)cccc1F)Nc1ccc(OC(F)(F)C(F)OC(F)(F)F)c(Cl)c1` (centres undefined), the result was inactive.

`O=C(Nc1ccccc1)Nc1cnns1`: the compound was called inactive.

On to `O=S(=O)(O)C(F)(F)C(F)(F)C(F)(F)C(F)(F)C(F)(F)C(F)(F)C(F)(F)C(F)(F)F`, for which the outcome was inactive.

On to `CCc1ccc(C(=O)NN(C(=O)c2cc(C)cc(C)c2)C(C)(C)C)cc1`, for which the outcome was inactive.

`COP(=O)(OC)OC=C(Cl)Cl`: the outcome was inactive.

With `CC[C@H](C)[C@H]1O[C@]2(C=C[C@@H]1C)C[C@@H]1C[C@@H](C/C=C(\C)[C@@H](O[C@H]3C[C@H](OC)[C@@H](O[C@H]4C[C@H](OC)[C@@H](O)[C@H](C)O4)[C@H](C)O3)[C@@H](C)/C=C/C=C3\CO[C@@H]4[C@H](O)C(C)=C[C@@H](C(=O)O1)[C@]34O)O2` (tested in a mixture with another compound), the AC50 was 7.13 µM (active).

Take `Clc1ccccc1-c1nnc(-c2ccccc2Cl)nn1`: the result was inactive.

As for `CNC(=O)Oc1ccccc1OC(C)C`, the compound was called inactive.

As for `O=C1c2ccccc2C(=O)N1SC(Cl)(Cl)Cl`, the outcome was inactive.

In the case of `CCOC1Oc2ccc(OS(C)(=O)=O)cc2C1(C)C` (centres undefined), the compound was classed as inactive.

With `O=C(O)CCCOc1ccc(Cl)cc1Cl`, the outcome was inactive.

Regarding `CC(C)(C)C(O)/C(=C\c1ccc(Cl)cc1Cl)n1cncn1` (centres undefined), the AC50 was 87.1 µM (active).

In the case of `CCOCN(C(=O)CCl)c1c(C)cccc1CC`, the concentration at half-maximal activity (AC50) was 75.5 µM (active).

Turning to `CCCN(CCOc1c(Cl)cc(Cl)cc1Cl)C(=O)n1ccnc1`, the outcome was inactive.

`Cc1[nH]c(=O)n(C(C)(C)C)c(=O)c1Cl`: the compound was called inactive.

Regarding `CC(C)OC(=O)Nc1cccc(Cl)c1`, the compound was classed as inactive.

As for `CCC(C)(NC(=O)c1cc(Cl)c(C)c(Cl)c1)C(=O)CCl` (centres undefined), the compound was classed as inactive.

With `CNC(=O)CSP(=S)(OC)OC`, the outcome was inactive.

In the case of `CC1(c2ccc(Oc3ccccc3)cc2)OC(=O)N(Nc2ccccc2)C1=O` (centres undefined), the compound was classed as inactive.

On to `CNC(=O)Oc1cccc(N=CN(C)C)c1`, for which the outcome was inactive.

Read-out in another assay: ABC Transporter (ABCC3), ABCC3 (gene 8714)
As to the kind of experiment: LTEA_HepaRG_ABCC3: Life Technologies and Expression Analysis (LTEA) Assay for ABC Transporter (ABCC3) using HepaRG (AID 2283462). The following applies: mRNA level, 48 h; actives raise or lower the signal. An outline of the steps:
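Transcriptional change of ABCC3 in HepaRG after 48 h treatment, determined by qRT-PCR normalized to endogenous controls. Concentrations spanned eight half-log steps to 100 uM in 0.5% DMSO.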
Take `CNC(=O)/C=C(\C)OP(=O)(OC)OC`: the outcome was inactive.

Regarding `N#Cc1c(Cl)c(Cl)c(Cl)c(C#N)c1Cl`, the result was inactive.

Turning to `CC1(C)C(C=C(Cl)Cl)C1C(=O)OC(C#N)c1ccc(F)c(Oc2ccccc2)c1` (centres undefined), the compound was classed as inactive.

Regarding `O=C(NC(=O)c1c(F)cccc1F)Nc1ccc(OC(F)(F)C(F)OC(F)(F)F)c(Cl)c1` (centres undefined), the result was inactive.

Regarding `O=C(Nc1ccccc1)Nc1cnns1`, the AC50 is 78.6 µM (active).

On to `O=S(=O)(O)C(F)(F)C(F)(F)C(F)(F)C(F)(F)C(F)(F)C(F)(F)C(F)(F)C(F)(F)F`, for which the call was inactive.

For `CCc1ccc(C(=O)NN(C(=O)c2cc(C)cc(C)c2)C(C)(C)C)cc1`, the result was inactive.

Turning to `COP(=O)(OC)OC=C(Cl)Cl`, the compound was classed as inactive.

On to `CC[C@H](C)[C@H]1O[C@]2(C=C[C@@H]1C)C[C@@H]1C[C@@H](C/C=C(\C)[C@@H](O[C@H]3C[C@H](OC)[C@@H](O[C@H]4C[C@H](OC)[C@@H](O)[C@H](C)O4)[C@H](C)O3)[C@@H](C)/C=C/C=C3\CO[C@@H]4[C@H](O)C(C)=C[C@@H](C(=O)O1)[C@]34O)O2` (tested in a mixture with another compound), for which the AC50 is 46.5 µM (active).

In the case of `Clc1ccccc1-c1nnc(-c2ccccc2Cl)nn1`, the compound was called inactive.

For `CNC(=O)Oc1ccccc1OC(C)C`, the call was inactive.

Take `O=C1c2ccccc2C(=O)N1SC(Cl)(Cl)Cl`: the call was inactive.

Consider `CCOC1Oc2ccc(OS(C)(=O)=O)cc2C1(C)C` (centres undefined), for which the concentration at half-maximal activity (AC50) was 66.7 µM (active).

For `O=C(O)CCCOc1ccc(Cl)cc1Cl`, the outcome was inactive.

On to `CC(C)(C)C(O)/C(=C\c1ccc(Cl)cc1Cl)n1cncn1` (centres undefined), for which the compound was classed as inactive.

As for `CCOCN(C(=O)CCl)c1c(C)cccc1CC`, the compound was called inactive.

Consider `CCCN(CCOc1c(Cl)cc(Cl)cc1Cl)C(=O)n1ccnc1`, for which the result was inactive.

As for `Cc1[nH]c(=O)n(C(C)(C)C)c(=O)c1Cl`, the call was inactive.

As for `CC(C)OC(=O)Nc1cccc(Cl)c1`, the compound was called inactive.

Consider `CCC(C)(NC(=O)c1cc(Cl)c(C)c(Cl)c1)C(=O)CCl` (centres undefined), for which the AC50 is 65.3 µM (active).

For the compound `CNC(=O)CSP(=S)(OC)OC`, the call was inactive.

Turning to `CC1(c2ccc(Oc3ccccc3)cc2)OC(=O)N(Nc2ccccc2)C1=O` (centres undefined), the result was inactive.

`CNC(=O)Oc1cccc(N=CN(C)C)c1`: the compound was classed as inactive.
